Source: PubChem BioAssay (NCATS)
Inconclusive results are not listed. A call without a number means that no potency is given here. Values without a mark were called inactive. Activity calls are given as the source filed them. The call rests on the fitted dose curve; in most records, active means well fitted curve in the direction sought with a large enough effect; inconclusive means small, poorly fitted or top-dose-only effect, or another doubt; inactive means no such curve, though single readings can be large; an effect the other way counts as inactive or inconclusive.

What was measured:
[1] = qHTS of pediatric cancer cell lines to identify multiple opportunities for drug repurposing: Primary screen for NB-EBc1 cells (AID 1347095); further: potency means the concentration at half of the fitted maximal effect
Method in brief: (§1)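 Plated cells (500-1,000 per well, growth media) were allowed to settle for 5 hours, treated with compound dilutions for 48 hours, then lysed with CellTiter-Glo for 15 min at room temperature before luminescence reading.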

[2] = qHTS of pediatric cancer cell lines to identify multiple opportunities for drug repurposing: Primary screen for U-2 OS cells (AID 1347096); further: nearly all actives have a fitted effect of over 50% in size; further: potency means the concentration at half of the fitted maximal effect
Method in brief: (§2)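 Cells (500-1,000/well) rested 5 h, then received compounds for 48 h; metabolically active cells were measured by CellTiter-Glo luminescence. Final concentrations spanned up to 46 µM (MIPE, 11-point) or 0.59 nM-46 µM (NPC, 8-point) in primary screens, 11-point in follow-ups.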

[3] = qHTS of pediatric cancer cell lines to identify multiple opportunities for drug repurposing: Primary screen for Saos-2 cells (AID 1347097); further: nearly all actives have a fitted effect of over 40% in size; further: potency means the concentration at half of the fitted maximal effect
Method in brief: as §1

[4] = qHTS of pediatric cancer cell lines to identify multiple opportunities for drug repurposing: Primary screen for SK-N-SH cells (AID 1347098); further: nearly all actives have a fitted effect of over 65% in size; further: potency means the concentration at half of the fitted maximal effect;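 on activity change, negative = cytotoxic: DMSO served as neutral control and bortezomib at 2.3 µM as positive control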
Method in brief: as §2

[5] = qHTS of pediatric cancer cell lines to identify multiple opportunities for drug repurposing: Primary screen for LAN-5 cells (AID 1347100); further: potency means the concentration at half of the fitted maximal effect
Method in brief: as §2

[6] = qHTS of pediatric cancer cell lines to identify multiple opportunities for drug repurposing: Primary screen for BT-12 cells (AID 1347101); further: nearly all actives have a fitted effect of over 25% in size; further: potency means the concentration at half of the fitted maximal effect
Method in brief: as §2

[7] = qHTS of pediatric cancer cell lines to identify multiple opportunities for drug repurposing: Primary screen for Rh18 cells (AID 1347102); further: nearly all actives have a fitted effect of over 65% in size; further: potency means the concentration at half of the fitted maximal effect
Method in brief: as §2

[8] = qHTS of pediatric cancer cell lines to identify multiple opportunities for drug repurposing: Primary screen for RD cells (AID 1347104); further: nearly all actives have a fitted effect of over 55% in size; further: potency means the concentration at half of the fitted maximal effect
Method in brief: as §1

[9] = qHTS of pediatric cancer cell lines to identify multiple opportunities for drug repurposing: Primary screen for MG 63 (6-TG R) cells (AID 1347105); further: nearly all actives have a fitted effect of over 50% in size; further: potency means the concentration at half of the fitted maximal effect
Method in brief: as §1

[10] = qHTS of pediatric cancer cell lines to identify multiple opportunities for drug repurposing: Primary screen for Rh30 cells (AID 1347107); further: nearly all actives have a fitted effect of over 75% in size; further: potency means the concentration at half of the fitted maximal effect; on activity change, negative = cytotoxic: series mostly up to about 46 µM
Method in brief: as §2

[11] = qHTS of pediatric cancer cell lines to identify multiple opportunities for drug repurposing: Primary screen for Rh41 cells (AID 1347108); further: nearly all actives have a fitted effect of over 70% in size; further: potency means the concentration at half of the fitted maximal effect;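 on activity change, negative = cytotoxic: series mostly up to about 46 µM; luminescence drop marks cytotoxic hits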
Method in brief: as §1

[12] = qHTS of pediatric cancer cell lines to identify multiple opportunities for drug repurposing: Confirmatory screen for NB1643 cells (AID 1347109); further: potency means the concentration at half of the fitted maximal effect; nearly all actives have a fitted effect of over 45% in size
Method in brief: as §2

[13] = qHTS of pediatric cancer cell lines to identify multiple opportunities for drug repurposing: Confirmatory screen for A673 cells (AID 1347110);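 further: potency means the concentration at half of the fitted maximal effect; cells exposed to compound for 48 h before the viability read; nearly all actives have a fitted effect of over 65% in size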
Method in brief: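 Viability was read as ATP luminescence (CellTiter-Glo) after 48 h of compound exposure at 37 C in A673 cells seeded at 500-1,000/well. Titrations reached 46 uM final, with 11 points in the confirmatory screen. Concentration-response curves were fitted directly.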

[14] = qHTS of pediatric cancer cell lines to identify multiple opportunities for drug repurposing: Confirmatory screen for SK-N-MC cells (AID 1347111); settings: SK-N-MC cell viability;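 further: potency means the concentration at half of the fitted maximal effect; cells exposed to compound for 48 h before the readout; nearly all actives have a fitted effect of over 70% in size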
Method in brief: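 Seed 500-1,000 cells/well; rest 5 h at 37 degrees C. Pin-transfer compounds, 11-point titration. Incubate 48 h. Add CellTiter-Glo, 15 min RT, read luminescence.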

[15] = qHTS of pediatric cancer cell lines to identify multiple opportunities for drug repurposing: Confirmatory screen for BT-12 cells (AID 1347112); further: nearly all actives have a fitted effect of over 55% in size; further: potency means the concentration at half of the fitted maximal effect
Method in brief: as §2

[16] = qHTS of pediatric cancer cell lines to identify multiple opportunities for drug repurposing: Confirmatory screen for LAN-5 cells (AID 1347113); further: potency means the concentration at half of the fitted maximal effect; nearly all actives have a fitted effect of over 65% in size
Method in brief: as §2

[17] = qHTS of pediatric cancer cell lines to identify multiple opportunities for drug repurposing: Confirmatory screen for DAOY cells (AID 1347114)
Method in brief: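 Viability measured as metabolically active cells via CellTiter-Glo luminescence following 48 hours of compound exposure, 11-point dilutions in confirmatory testing. 500-1,000 cells/well plated 5 hours before dosing; controls were DMSO and 2.3 µM bortezomib.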

[18] = qHTS of pediatric cancer cell lines to identify multiple opportunities for drug repurposing: Primary screen for NB1643 cells (AID 1347099); further: nearly all actives have a fitted effect of over 50% in size
Method in brief: as §1

[19] = qHTS of pediatric cancer cell lines to identify multiple opportunities for drug repurposing: Primary screen for control Hh wild type fibroblast cells (AID 1347106);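 further: series mostly up to about 46 µM; a drop in luminescence marks cytotoxicity and a rise apparent proliferation; nearly all actives have a fitted effect of over 55% in size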
Method in brief: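 Viability after 48 h compound treatment at 37C, 500-1,000 cells/well, read as ATP luminescence with CellTiter-Glo. Primary screens used 11-point (MIPE, 0.78 nM-46 µM) or 8-point (NPC, 0.59 nM-46 µM) final concentrations; follow-up screens used 11-point dilutions.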

[20] = qHTS of pediatric cancer cell lines to identify multiple opportunities for drug repurposing: Primary screen for OHS-50 cells (AID 1347103); further: nearly all actives have a fitted effect of over 40% in size
Method in brief: as §2

Structure (SMILES): C[n+]1cc2c3c(ccc2c2ccc4cc5c(cc4c21)OCO5)OCO3
- Potency [1]: 1.03 µM (active)
- Potency [2]: 2.91 µM (active)
- Potency [3]: 4.11 µM (active)
- Potency [4]: 1.5 µM (active)
- Potency [5]: 1.16 µM (active)
- Potency [6]: 1.69 µM (active)
- Potency [7]: 2.06 µM (active)
- Potency [8]: 1.84 µM (active)
- Potency [9]: 2.31 µM (active)
- Potency [10]: 2.59 µM (active)
- Potency [11]: 2.59 µM (active)
- Potency [12]: 1.02 µM (active)
- Potency [13]: 1.15 µM (active)
- Potency [14]: 1.29 µM (active)
- Potency [15]: 3.23 µM (active)
- Potency [16]: 0.811 µM (active)
- Potency [17]: 2.29 µM (active)

Structure (SMILES): NCCCNCCSP(=O)(O)O
- activity change, negative = cytotoxic [1]: 10.2% [at 9.22 µM]
- activity change, negative = cytotoxic [2]: 2.93% [at 9.22 µM]
- activity change, negative = cytotoxic [3]: -20.9% [at 9.22 µM]
- activity change, negative = cytotoxic [4]: -0.785% [at 11.4 µM]
- activity change, negative = cytotoxic [18]: 7.51% [at 9.22 µM]
- activity change, negative = cytotoxic [5]: 27.4% [at 9.22 µM]
- activity change, negative = cytotoxic [7]: 9.05% [at 9.22 µM]
- activity change, negative = cytotoxic [8]: 5.99% [at 9.22 µM]
- activity change, negative = cytotoxic [19]: 2.73% [at 9.22 µM]
- activity change, negative = cytotoxic [10]: 17.5% [at 9.22 µM]
- activity change, negative = cytotoxic [11]: 20.1% [at 9.22 µM]
- activity change, negative = cytotoxic [15]: 1.94% [at 9.58 µM]

Structure (SMILES): CN(C)CCOC(=O)COc1ccc(Cl)cc1
- Potency [1]: inactive
- Potency [2]: inactive
- Potency [3]: inactive
- Potency [4]: inactive
- Potency [18]: inactive
- Potency [5]: inactive
- Potency [7]: inactive
- Potency [8]: inactive
- outcome [19]: inactive
- Potency [11]: inactive

Structure (SMILES): C[N+](C)(C)CCCCCCCCCC[N+](C)(C)C
- Potency [1]: inactive
- Potency [2]: inactive
- Potency [3]: inactive
- Potency [4]: inactive
- Potency [5]: inactive
- Potency [6]: inactive
- Potency [7]: inactive
- Potency [20]: inactive
- Potency [9]: inactive
- outcome [19]: inactive
- Potency [11]: inactive

Structure (SMILES): O=C1CC2(CCCC2)CC(=O)N1CCCCN1CCN(c2ncccn2)CC1
- Potency [1]: inactive
- Potency [2]: inactive
- Potency [3]: inactive
- Potency [4]: inactive
- Potency [18]: inactive
- Potency [5]: inactive
- Potency [7]: inactive
- Potency [20]: inactive
- outcome [19]: inactive
- Potency [10]: inactive
- Potency [11]: inactive

Structure (SMILES): COc1cc(Cc2cnc(N)nc2N)cc(OC)c1OC
- Potency [1]: inactive
- Potency [2]: inactive
- Potency [3]: inactive
- Potency [4]: inactive
- Potency [5]: inactive
- Potency [7]: inactive
- Potency [20]: inactive
- Potency [8]: inactive
- Potency [9]: inactive
- outcome [19]: inactive
- Potency [10]: inactive
- Potency [11]: inactive

Structure (SMILES): CCN(CC)CCOCCOC(=O)C1(c2ccccc2)CCCC1
- Potency [1]: inactive
- Potency [2]: inactive
- Potency [3]: inactive
- Potency [4]: inactive
- Potency [5]: inactive
- Potency [6]: inactive
- Potency [7]: inactive
- outcome [19]: inactive
- Potency [10]: inactive
- Potency [11]: inactive

Structure (SMILES): CCCCNC(=O)NS(=O)(=O)c1ccc(C)cc1
- Potency [1]: inactive
- Potency [2]: inactive
- Potency [3]: inactive
- Potency [4]: inactive
- Potency [5]: inactive
- Potency [7]: inactive
- Potency [20]: inactive
- Potency [8]: inactive
- Potency [9]: inactive
- outcome [19]: inactive
- Potency [10]: inactive
- Potency [11]: inactive

Structure (SMILES): CN1CCN(CC(=O)N2c3ccccc3C(=O)Nc3cccnc32)CC1
- activity change, negative = cytotoxic [1]: 16.9% [at 4.84 µM]
- activity change, negative = cytotoxic [2]: 4.1% [at 4.84 µM]
- activity change, negative = cytotoxic [3]: -2.29% [at 4.84 µM]
- activity change, negative = cytotoxic [4]: 4.46% [at 6 µM]
- activity change, negative = cytotoxic [5]: 10.3% [at 4.84 µM]
- activity change, negative = cytotoxic [6]: 5.59% [at 6.03 µM]
- activity change, negative = cytotoxic [7]: 9.39% [at 4.84 µM]
- activity change, negative = cytotoxic [9]: 3.64% [at 4.84 µM]
- activity change, negative = cytotoxic [19]: 2.83% [at 4.84 µM]
- activity change, negative = cytotoxic [10]: 18% [at 4.84 µM]
- activity change, negative = cytotoxic [11]: 19.3% [at 4.84 µM]

Structure (SMILES): CCN1CCc2nc(N)oc2CC1
- Potency [1]: inactive
- Potency [2]: inactive
- Potency [3]: inactive
- Potency [4]: inactive
- Potency [18]: inactive
- Potency [5]: inactive
- Potency [7]: inactive
- Potency [20]: inactive
- Potency [9]: inactive
- Potency [10]: inactive
- Potency [11]: inactive

Structure (SMILES): COCCc1ccc(OCC(O)CNC(C)C)cc1 (configuration not stated)
- Potency [1]: inactive
- Potency [2]: inactive
- Potency [3]: inactive
- Potency [4]: inactive
- Potency [18]: inactive
- Potency [5]: inactive
- Potency [7]: inactive
- Potency [8]: inactive
- Potency [9]: inactive
- Potency [10]: inactive
- Potency [11]: inactive

Structure (SMILES): CN(C)[C@@H]1C(=O)C(C(N)=O)=C(O)[C@@]2(O)C(=O)C3=C(O)c4c(O)ccc(Cl)c4[C@@H](O)[C@H]3C[C@@H]12
- Potency [1]: inactive
- Potency [2]: inactive
- Potency [3]: inactive
- Potency [4]: inactive
- Potency [18]: inactive
- Potency [5]: inactive
- Potency [7]: inactive
- Potency [20]: inactive
- Potency [9]: inactive
- outcome [19]: inactive
- Potency [10]: inactive
- Potency [11]: inactive

Structure (SMILES): NC(=O)c1cn(Cc2c(F)cccc2F)nn1
- Potency [1]: inactive
- Potency [2]: inactive
- Potency [3]: inactive
- Potency [4]: inactive
- Potency [18]: inactive
- Potency [5]: inactive
- Potency [7]: inactive
- Potency [8]: inactive
- Potency [9]: inactive
- outcome [19]: inactive
- Potency [11]: inactive

Structure (SMILES): CCCN1C[C@H](CSC)C[C@@H]2c3cccc4[nH]cc(c34)C[C@H]21
- Potency [1]: inactive
- Potency [2]: inactive
- Potency [3]: inactive
- Potency [4]: inactive
- Potency [5]: inactive
- Potency [6]: inactive
- Potency [7]: inactive
- Potency [9]: inactive
- outcome [19]: inactive
- Potency [10]: inactive
- Potency [11]: inactive

Structure (SMILES): CCCCCN(CCCCC)C(=O)C(CCC(=O)O)NC(=O)c1ccc(Cl)c(Cl)c1 (configuration not stated)
- Potency [1]: inactive
- Potency [2]: inactive
- Potency [3]: inactive
- Potency [4]: inactive
- Potency [18]: inactive
- Potency [5]: inactive
- Potency [7]: inactive
- Potency [20]: inactive
- Potency [8]: inactive
- outcome [19]: inactive
- Potency [11]: inactive

Structure (SMILES): Cc1nc2c([nH]1)c(=O)n(C)c(=O)n2Cc1ccco1
- Potency [1]: inactive
- Potency [2]: inactive
- Potency [3]: inactive
- Potency [4]: inactive
- Potency [5]: inactive
- Potency [6]: inactive
- Potency [7]: inactive
- Potency [20]: inactive
- Potency [8]: inactive
- Potency [9]: inactive
- Potency [10]: inactive
- Potency [11]: inactive

Structure (SMILES): NC(=O)c1ncn([C@@H]2O[C@H](CO)[C@@H](O)[C@H]2O)c1O
- Potency [1]: inactive
- Potency [2]: inactive
- Potency [3]: inactive
- Potency [4]: inactive
- Potency [5]: inactive
- Potency [6]: inactive
- Potency [7]: inactive
- Potency [9]: inactive
- Potency [11]: inactive

Structure (SMILES): Cc1ccc(S(=O)(=O)NC(=O)NN2CCCCCC2)cc1
- Potency [1]: inactive
- Potency [2]: inactive
- Potency [3]: inactive
- Potency [4]: inactive
- Potency [18]: inactive
- Potency [5]: inactive
- Potency [7]: inactive
- Potency [20]: inactive
- Potency [8]: inactive
- outcome [19]: inactive
- Potency [10]: inactive
- Potency [11]: inactive

Structure (SMILES): CC(=O)OCC1=C(C(=O)O)N2C(=O)[C@@H](NC(=O)Cc3cccs3)[C@H]2SC1
- Potency [1]: inactive
- Potency [2]: inactive
- Potency [3]: inactive
- Potency [4]: inactive
- Potency [18]: inactive
- Potency [5]: inactive
- Potency [7]: inactive
- Potency [20]: inactive
- Potency [9]: inactive
- Potency [10]: inactive
- Potency [11]: inactive
